Here are results for seven compounds from PubChem BioAssay (NCATS).

A number with no mark means an inactive call. Inconclusive results are not listed. The source made the active and inactive calls. Unless noted, calls follow the shape of the dose curve; as a rule, active = well fitted curve in either direction with a large enough effect (not every such curve was filed as active); inconclusive = small, poorly fitted or top-dose-only effect, or another doubt; inactive = flat fitted curve, though single readings scatter.

Assay [1] deals with Lysosomal acid glucosylceramidase (Homo sapiens) (UniProt P04062). The assay is described as follows: Glucocerebrosidase-p2 (AID 348; in the data active = potency below about 10 µM; also: potency is read from the fitted curve at half-maximal effect). The conditions noted are these: purified GBA, blue fluorogenic substrate, 40 min. Summed up:
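Normal human glucocerebrosidase (0.2 nM) with blue fluorogenic substrate (80 uM final) in citrate/phosphate pH 5.9 with 10mM sodium taurocholate, 0.01% tween-20; 40 min RT, NaOH/glycine stop; fluorescence Ex 365/Em 440; AC50 from a titration from 0.6 nM upwards.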

Assay [2] is described as follows: AP1 Signaling Pathway (AID 357).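 Also: ME-180 reporter cells stimulated with EGF at its EC50 level; % is scaled to controls: 0 for no effect and ±100 for the full control effect.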 The conditions noted are these: ME-180 AP-1-bla reporter, EGF-induced, beta-lactamase ratio, 5 h; at 7.69 µM (top of the series) unless noted. Summed up: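 Modulation of EGF-driven AP-1 transcription was assessed with a beta-lactamase reporter in ME-180 cells. Compound and EC50 EGF were co-incubated 5 hours at 37 °C before 2.5-hour CCF4 loading at room temperature and dual-emission reading.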

Assay [3] deals with Cytochrome P450 1A2 (Homo sapiens) (UniProt P05177). The experiment in a line: p450-cyp1a2 (AID 410; calls by dose curve; also: potency is read from the fitted curve at half-maximal effect;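 as to activity change, negative = inhibition: -100% = full effect of reference inhibitor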). The following applies: recombinant CYP1A2, luciferin-ME demethylation, luminescence; series mostly up to 11.4 µM. Summed up: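 Read-out is luminescence from luciferin produced by CYP1A2 demethylation of Luciferin-ME (100uM, at Km). Detection reagent stopped the 60 min NADPH-dependent reaction; signals were normalized to 57 uM furafylline.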
Sequence of Cytochrome P450 1A2 (Homo sapiens) (P05177 whole entry, looked up): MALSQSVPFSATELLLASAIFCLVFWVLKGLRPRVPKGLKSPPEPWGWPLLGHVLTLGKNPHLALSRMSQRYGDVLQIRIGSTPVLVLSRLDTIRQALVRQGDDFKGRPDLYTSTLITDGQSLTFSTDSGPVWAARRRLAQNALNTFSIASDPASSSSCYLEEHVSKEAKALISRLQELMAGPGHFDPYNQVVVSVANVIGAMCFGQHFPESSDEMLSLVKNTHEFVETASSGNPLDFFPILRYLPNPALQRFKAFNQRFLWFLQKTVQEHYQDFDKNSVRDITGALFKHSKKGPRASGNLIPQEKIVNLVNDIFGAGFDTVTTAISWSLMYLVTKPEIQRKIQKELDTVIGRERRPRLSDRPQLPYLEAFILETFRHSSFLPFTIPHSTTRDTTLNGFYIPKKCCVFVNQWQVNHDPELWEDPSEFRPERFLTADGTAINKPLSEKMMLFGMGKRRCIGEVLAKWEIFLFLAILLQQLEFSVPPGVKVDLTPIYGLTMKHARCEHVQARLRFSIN

The nature of assay [4]: NFAT Signaling Pathway (AID 444).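 Also: carbachol stimulus at about its EC50 of 1 µM final; % is scaled to controls: 0 for no effect and ±100 for the full control effect.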 The following applies: Jurkat NFAT-bla M1, carbachol, beta-lactamase ratio, 5 h; at 7.69 µM (top of the series) unless noted. An outline of the steps:
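Jurkat cells carrying an NFAT-driven β-lactamase reporter and co-transfected muscarinic M1 receptor were treated with compound plus carbachol (1 uM final, an EC50 level) for 5 h at 37 °C. CCF4 loading followed for 1 h at RT; 460/530 nm ratio gave %activity.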

A short description of assay [5]: Stat Signaling Pathway (AID 446).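 Also: ME-180 cervical cancer cells given 40 pM IL-6 alongside compound; SIE-controlled beta-lactamase reporter measured as 460/530 nm FRET emission ratio; % is scaled to controls: 0 for no effect and ±100 for the full control effect.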 The following applies: ME-180 SIE beta-lactamase reporter, IL-6 stimulated, 5 h; at 7.69 µM (top of the series) unless noted. An outline of the steps: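 Emission at 460 and 530 nm (excitation 405 nm) reports SIE-controlled beta-lactamase in ME-180 cells. Cells received compound with 40 pM IL-6 for 5 hrs at 37 C; data scaled between 300 pM IL-6 and 125 nM JAK-inhibitor controls.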

Assay [6] has as its target Glucocorticoid receptor (Homo sapiens) (UniProt P04150). The assay is described as follows: GR-GFP Redistribution (AID 450;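 active = compounds whose dose series gives a full or clear partial fitted curve of increased nuclear translocation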; also: potency is read from the fitted curve at half-maximal effect). The conditions noted are these: U2OS GR-GFP nuclear translocation, laser cytometry, 2 h.
The target is the same in assay [7]. The experiment in a line: GR-EFC Redistribution (AID 451; calls by dose curve; also: potency is read from the fitted curve at half-maximal effect). The following applies: CHO-K1 GR-EFC translocation, beta-gal luminescence, 2 h. Summed up: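 CHO-K1 cells stably expressing nuclear-localized β-gal enzyme acceptor and GR fused C-terminally to the enzyme donor fragment; ligand-driven nuclear translocation restores β-gal by complementation. Compounds titrated up to 46 uM final, 2 h at 37 °C; luminescence read.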

Assay [8] has as its target Mitogen-activated protein kinase 10 (Mus musculus) (UniProt Q61831). The experiment in a line: JNK3 AlphaScreen Assay (AID 530).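 Also: kinase came from lysate of stimulated human HepG2 cells; signal reports phosphorylation of biotinylated GST-cJun 1-79 at Ser73 with 10 µM ATP; % is scaled to controls: 0 for no effect and ±100 for the full control effect.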 The conditions noted are these: JNK3 lysate, c-Jun phosphorylation; series mostly up to 11.4 µM. An outline of the steps:
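Biotinylated GST-cJun(1-79) served as substrate for JNK3 in HepG2 lysates stimulated with IL-1beta and TNF-alpha. ATP was 10 uM final, pH 7.6. Ser73 phosphorylation was quantified by AlphaScreen (680 nm excitation).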

For assay [9], the target named is 3',5'-cyclic-AMP phosphodiesterase 4B (Homo sapiens) (UniProt Q07343). The experiment in a line: qHTS Assay for Inhibitors of PDE-IV (AID 607; active = well fitted activation curve with a large enough effect in the main read-out, with a control signal flat, not every such curve was filed as active; also: % of control where 0% means no effect). The conditions noted are these: HEK293 ACTOne CNG channel cells, membrane potential fluorescence; series mostly up to 22.9 µM. An outline of the steps: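 The readout is membrane depolarisation from a cAMP-sensing CNG channel, detected with a potential dye at ex 535/em 590. Cells were HEK293-derived (endogenous PDE-IV) at 1000 cells/well, titrated up to 22.9 uM final.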
Sequence of 3',5'-cyclic-AMP phosphodiesterase 4B (Homo sapiens) (Q07343 whole entry, looked up): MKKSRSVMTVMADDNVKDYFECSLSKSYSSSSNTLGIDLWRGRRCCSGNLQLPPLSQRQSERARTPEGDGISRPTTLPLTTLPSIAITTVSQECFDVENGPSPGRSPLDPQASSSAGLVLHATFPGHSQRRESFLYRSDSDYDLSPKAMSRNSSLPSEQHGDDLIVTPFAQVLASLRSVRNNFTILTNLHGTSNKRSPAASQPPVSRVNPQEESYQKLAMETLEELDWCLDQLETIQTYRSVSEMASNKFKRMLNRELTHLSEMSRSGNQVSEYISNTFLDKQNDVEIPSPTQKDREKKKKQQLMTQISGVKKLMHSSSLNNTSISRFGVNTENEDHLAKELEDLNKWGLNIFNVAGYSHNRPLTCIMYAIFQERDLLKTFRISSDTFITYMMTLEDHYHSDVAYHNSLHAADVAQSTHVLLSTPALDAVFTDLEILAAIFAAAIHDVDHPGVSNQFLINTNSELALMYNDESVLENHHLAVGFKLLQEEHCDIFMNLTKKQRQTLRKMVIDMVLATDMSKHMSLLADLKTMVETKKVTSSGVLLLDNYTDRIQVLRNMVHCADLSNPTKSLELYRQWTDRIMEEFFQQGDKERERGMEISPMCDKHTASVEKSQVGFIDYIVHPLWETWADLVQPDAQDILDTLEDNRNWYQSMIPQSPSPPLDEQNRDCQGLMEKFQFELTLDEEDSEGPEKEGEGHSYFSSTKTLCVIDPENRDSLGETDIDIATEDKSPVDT
For orientation: qHTS replaces the single test concentration by a dilution series.

Assay [10] deals with Cytochrome P450 3A4 (Homo sapiens) (UniProt P08684). The experiment in a line: qHTS Assay for Activators of Cytochrome P450 3A4 (AID 885; active = well fitted curve in the direction sought with a large enough effect; an effect the other way counts as inactive or inconclusive; also: nearly all actives have a fitted effect of over 65% in size). The following applies: recombinant CYP3A4, Luciferin-PPXE luminescence, 60 min; series mostly up to 11.4 µM. Summed up:
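Activators are scored by enhanced luminescence from CYP3A4 conversion of luciferin-PPXE (25uM, equal to KM) to luciferin, after 60 min at RT with an NADPH-regenerating system.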

Assay [11] deals with Cytochrome P450 2C19 (Homo sapiens) (UniProt P33261). The experiment in a line: qHTS Assay for Inhibitors and Substrates of Cytochrome P450 2C19 (AID 899; active = well fitted curve in the direction sought with a large enough effect; an effect the other way counts as inactive or inconclusive; also: potency is read from the fitted curve at half-maximal effect; nearly all actives have a fitted effect of over 60% in size). The conditions noted are these: recombinant CYP2C19, luciferin-H EGE luminescence; series mostly up to 11.4 µM. An outline of the steps:
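In 50mM KPO4, the reaction held 5nM enzyme and KM-level (10uM) Luciferin-H EGE; it ran 60 min at 37C after NADPH regeneration and a 10 min compound preincubation. Luminescence values were scaled to 57uM ketoconazole as complete inhibition.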

Assay [12] is described as follows: Confirmation and Secondary Assay for Modulators of Hemoglobin Beta Chain Splicing at IVS2 654 locus (AID 910; active = well fitted curve in the direction sought with a large enough effect; an effect the other way counts as inactive or inconclusive;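 also: per-well total GFP intensity by laser scanning cytometry after 2-day treatment; % of control where 0% means no effect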). The conditions noted are these: HeLa EGFP-654 splicing reporter, GFP fluorescence, 48 h; series mostly up to 38.3 µM. An outline of the steps:
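HeLa cells stably carrying EGFP interrupted by mutant beta-globin IVS2-654 intron (CMV-driven) were treated with compound for 2 days at 37C; corrected splicing was scored as total peak GFP intensity per well (488 nm excitation, 500-520 nm emission).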

A short description of assay [13]: qHTS Assay for Identification of Small Molecule Agonists for Hypoxia Response Element Signaling Pathway (AID 914; active = well fitted activation curve with a large enough effect in the signal ratio, with a control signal flat, not every such curve was filed as active; the % refers to the signal ratio; also: % of control where 0% means no effect). The following applies: ME-180 (cervical carcinoma) HRE-bla reporter, beta-lactamase ratio, CoCl2, 17 h; activation: stronger effect = higher value. Summed up:
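Compounds in a titration series were added to ME-180 reporter cells alongside an EC50 level of CoCl2. After 17 hours, beta-lactamase activity was read as the 460nm/530nm emission ratio of CCF4, giving AC50 values.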

Assay [14] can be described thus: Confirmation and Secondary Assay for Modulators of Hemoglobin Beta Chain Splicing at IVS2 705 locus (AID 930; active = well fitted curve in the direction sought with a large enough effect; an effect the other way counts as inactive or inconclusive;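 also: HeLa cells stably expressing the EGFP-705 splicing reporter; GFP fluorescence per well restored by corrected splicing of the IVS2-705 intron in EGFP; % of control where 0% means no effect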). The conditions noted are these: HeLa EGFP-705 splicing reporter, GFP fluorescence, 48 h; series mostly up to 38.3 µM. Summed up:
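Assay measures total GFP intensity per well in HeLa EGFP-705 cells after 2 days with compound; mis-splicing normally truncates EGFP, so fluorescence indicates corrected splicing.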

For assay [15], the target named is Cytochrome P450 2D6 (Homo sapiens) (UniProt P10635). The assay is described as follows: qHTS Assay for Inhibitors and Substrates of Cytochrome P450 2D6 (AID 891; active = well fitted curve in the direction sought with a large enough effect; an effect the other way counts as inactive or inconclusive; also: nearly all actives have a fitted effect of over 60% in size; also: potency is read from the fitted curve at half-maximal effect). The following applies: recombinant CYP2D6, luciferin-ME EGE luminescence; series mostly up to 11.4 µM. Summed up: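 Luminescent read-out of luciferin formed by 5 nM human CYP2D6 demethylating 30 uM Luciferin-ME EGE (Km level) over 60 min at room temperature after NADPH regeneration addition. Data normalized to full inhibition by 1.43 uM quinidine.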
Sequence of Cytochrome P450 2D6 (Homo sapiens) (P10635 whole entry, looked up): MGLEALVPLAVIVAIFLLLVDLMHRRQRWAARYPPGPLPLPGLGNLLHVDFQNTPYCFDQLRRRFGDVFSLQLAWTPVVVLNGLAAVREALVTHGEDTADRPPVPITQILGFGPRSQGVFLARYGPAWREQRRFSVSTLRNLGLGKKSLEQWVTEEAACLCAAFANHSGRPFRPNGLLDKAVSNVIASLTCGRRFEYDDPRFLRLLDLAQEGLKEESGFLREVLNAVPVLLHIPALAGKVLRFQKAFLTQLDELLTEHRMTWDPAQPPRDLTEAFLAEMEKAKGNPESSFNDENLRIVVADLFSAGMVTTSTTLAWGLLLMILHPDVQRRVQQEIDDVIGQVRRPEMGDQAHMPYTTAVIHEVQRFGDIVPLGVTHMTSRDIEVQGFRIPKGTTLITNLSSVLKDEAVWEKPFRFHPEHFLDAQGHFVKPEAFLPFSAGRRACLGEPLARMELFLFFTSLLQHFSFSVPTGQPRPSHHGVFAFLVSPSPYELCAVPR

Sequence of Cytochrome P450 3A4 (Homo sapiens) (P08684 whole entry, looked up): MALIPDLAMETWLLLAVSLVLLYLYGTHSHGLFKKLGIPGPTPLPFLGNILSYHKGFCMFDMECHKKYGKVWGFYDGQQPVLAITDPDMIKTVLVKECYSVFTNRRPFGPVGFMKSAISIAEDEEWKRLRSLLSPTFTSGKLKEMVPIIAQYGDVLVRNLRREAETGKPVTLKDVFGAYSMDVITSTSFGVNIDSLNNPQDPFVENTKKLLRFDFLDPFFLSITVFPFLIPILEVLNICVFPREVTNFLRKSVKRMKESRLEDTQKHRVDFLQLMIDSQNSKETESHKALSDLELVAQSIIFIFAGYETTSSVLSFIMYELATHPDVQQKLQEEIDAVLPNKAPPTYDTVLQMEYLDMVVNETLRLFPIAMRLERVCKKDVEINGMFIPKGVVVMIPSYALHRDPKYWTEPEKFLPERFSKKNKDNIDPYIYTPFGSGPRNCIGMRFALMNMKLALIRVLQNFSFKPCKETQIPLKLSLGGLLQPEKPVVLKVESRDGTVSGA
Sequence of Glucocorticoid receptor (Homo sapiens) (P04150 whole entry, looked up, the tested form may be a part): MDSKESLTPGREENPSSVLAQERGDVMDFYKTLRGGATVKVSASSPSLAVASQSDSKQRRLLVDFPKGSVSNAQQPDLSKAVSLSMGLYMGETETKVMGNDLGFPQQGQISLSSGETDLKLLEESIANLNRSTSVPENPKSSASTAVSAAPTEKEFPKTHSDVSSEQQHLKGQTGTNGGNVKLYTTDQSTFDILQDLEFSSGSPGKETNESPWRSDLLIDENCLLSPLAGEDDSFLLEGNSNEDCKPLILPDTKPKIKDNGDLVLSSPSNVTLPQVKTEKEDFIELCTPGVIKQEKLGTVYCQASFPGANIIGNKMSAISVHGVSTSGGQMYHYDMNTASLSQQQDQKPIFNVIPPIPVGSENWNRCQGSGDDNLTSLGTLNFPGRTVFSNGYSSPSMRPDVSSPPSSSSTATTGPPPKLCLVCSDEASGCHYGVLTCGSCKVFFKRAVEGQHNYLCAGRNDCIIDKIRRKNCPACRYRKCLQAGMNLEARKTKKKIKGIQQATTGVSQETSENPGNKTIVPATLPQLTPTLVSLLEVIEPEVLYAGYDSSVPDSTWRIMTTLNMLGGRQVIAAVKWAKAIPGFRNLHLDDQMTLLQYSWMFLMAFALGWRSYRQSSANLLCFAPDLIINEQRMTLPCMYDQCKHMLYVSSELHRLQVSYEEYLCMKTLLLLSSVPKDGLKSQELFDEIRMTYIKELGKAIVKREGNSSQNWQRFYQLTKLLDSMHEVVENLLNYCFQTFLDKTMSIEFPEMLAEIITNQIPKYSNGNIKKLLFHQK
Sequence of Lysosomal acid glucosylceramidase (Homo sapiens) (P04062 whole entry, looked up): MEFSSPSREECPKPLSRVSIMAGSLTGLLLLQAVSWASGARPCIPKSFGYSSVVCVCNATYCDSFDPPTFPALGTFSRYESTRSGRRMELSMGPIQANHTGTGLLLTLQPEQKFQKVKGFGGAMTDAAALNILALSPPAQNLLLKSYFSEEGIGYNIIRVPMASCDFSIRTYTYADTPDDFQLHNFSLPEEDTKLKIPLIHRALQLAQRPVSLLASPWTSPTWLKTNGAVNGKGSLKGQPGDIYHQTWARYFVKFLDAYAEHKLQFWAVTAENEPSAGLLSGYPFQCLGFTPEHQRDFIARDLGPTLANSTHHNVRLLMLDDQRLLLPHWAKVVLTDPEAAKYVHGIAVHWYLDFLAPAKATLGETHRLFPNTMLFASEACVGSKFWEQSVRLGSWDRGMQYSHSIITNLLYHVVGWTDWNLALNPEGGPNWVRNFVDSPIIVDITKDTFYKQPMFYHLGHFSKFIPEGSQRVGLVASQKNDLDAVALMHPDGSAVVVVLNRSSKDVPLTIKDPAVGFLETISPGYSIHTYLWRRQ
Sequence of Cytochrome P450 2C19 (Homo sapiens) (P33261 whole entry, looked up): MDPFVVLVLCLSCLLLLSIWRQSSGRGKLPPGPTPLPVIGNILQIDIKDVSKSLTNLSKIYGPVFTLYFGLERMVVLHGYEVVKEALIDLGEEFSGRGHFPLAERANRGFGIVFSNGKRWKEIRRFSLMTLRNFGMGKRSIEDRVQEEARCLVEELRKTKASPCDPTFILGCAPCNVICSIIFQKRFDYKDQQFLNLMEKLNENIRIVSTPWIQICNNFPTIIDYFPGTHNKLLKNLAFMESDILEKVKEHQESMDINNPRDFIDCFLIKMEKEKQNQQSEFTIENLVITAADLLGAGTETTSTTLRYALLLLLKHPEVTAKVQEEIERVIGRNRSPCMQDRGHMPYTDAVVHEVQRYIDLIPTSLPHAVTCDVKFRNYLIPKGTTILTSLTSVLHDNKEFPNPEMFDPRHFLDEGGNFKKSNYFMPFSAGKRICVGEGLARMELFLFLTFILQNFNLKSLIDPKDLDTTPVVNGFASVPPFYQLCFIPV

`Cc1cc(O)c(C(C)C)cc1NC(=O)Nc1cccc2ccccc12`: the Potency in assay [1] was greater than 11.4 µM; in [3], 0.794 µM (active); in assay [6], greater than 46 µM; in [7] it was greater than 9.22 µM; in [11], 0.0501 µM (active). Besides, the activity change, negative = inhibition is -27.4% in assay [2] and -15.2% in [4]. Moreover, the activity, negative = inhibition in assay [5] was -19%. The Potency entry in assay [8], in assay [9] and in assay [10] was “inactive” throughout.
As for `CN(C)C(=O)c1ccc(-c2nc(Nc3ccncc3)c3ccccc3n2)cc1`, the Potency in assay [1] was 3.84 µM (active); in [3] it was 7.94 µM (active); in assay [6], greater than 46 µM; in assay [7], greater than 46 µM. Also, the activity change, negative = inhibition was -14.2% in assay [2] and -7.95% in assay [4]. In [5], the activity, negative = inhibition is -6.09%. Moreover, the Potency entry in [8], in assay [9] and in assay [10] was “inactive” each time. Also, the result in assay [12] and in assay [14] was inactive. Besides, the activation in assay [13] was -8.23%.
Consider `Oc1ccc2ccccc2c1CN(Cc1c(O)ccc2ccccc12)C1CCCCC1`, for which the Potency in [1] is greater than 11.4 µM; in assay [3], 0.631 µM (active); in [6], greater than 46 µM; in assay [7], greater than 9.22 µM; in assay [15], 0.631 µM (active). Also, the activity change, negative = inhibition in assay [2] is 3.63%; in [4] it was -9.52%. The activity, negative = inhibition in assay [5] is -14.2%. Moreover, the Potency result in assay [8] and in [9] was “inactive” in each case.
With `Clc1cc2c(c(CSC3=NCN(CC4CC4)CN3)c1)OCOC2`, the Potency in [1] was greater than 11.4 µM; in assay [3] it was 3.16 µM (active); in assay [6] it was greater than 46 µM; in [7], greater than 9.22 µM; in [15], 0.199 µM (active). The activity change, negative = inhibition in assay [2] was 5.83%; in assay [4], -19.2%. The activity, negative = inhibition in [5] was 0.512%. The Potency entry in [8] and in [9] was “inactive” each time.
In the case of `Clc1ccc2c(N3CCC(CCC4CCN(c5ncnc6cc(Cl)ccc56)CC4)CC3)ncnc2c1`, the Potency is greater than 11.4 µM in [1]; 3.16 µM (active) in assay [3]; greater than 46 µM in assay [6]; greater than 9.22 µM in [7]; 0.794 µM (active) in [15]. In addition, the activity change, negative = inhibition was 0.285% in assay [2] and 0.959% in [4]. For the same compound, in [5], the activity, negative = inhibition was 0.136%. The Potency entry in [8] and in assay [9] was “inactive” throughout.
In the case of `O=c1cnc2cnc(Oc3ccccc3)nc2n1Cc1ccc(F)cc1`, the Potency in [1] was greater than 11.4 µM; in [3], 15.8 µM (active); in assay [6], greater than 9.22 µM; in assay [7], greater than 46 µM; in assay [11] it was 2.51 µM (active). Besides, the activity change, negative = inhibition in assay [2] is -8.79%; in assay [4], -4.49%. Moreover, in assay [5], the activity, negative = inhibition was 18.8%. Besides, the Potency result in assay [8], in [9] and in assay [10] was “inactive” throughout.
Take `O=C(O)[C@@H](c1ccccc1)[C@@H](C(=O)O)c1ccccc1`: the results for the Potency in assay [1], in assay [6] and in [7] were greater than 11.4 µM, greater than 46 µM and greater than 9.22 µM, respectively. Besides, the activity change, negative = inhibition was 3.89% in [2], -12% [at 2.29 µM] in assay [3] and 6.48% in assay [4]. Moreover, in assay [5], the activity, negative = inhibition was -0.514%. Besides, the Potency result in [8], in [9] and in assay [15] was “inactive” each time.
